tim10-1 inh: growth inhibitors of tim10-1 mutant yeast, primary screen, luminescence, uHTS. hit rate 2.2% among 330,000. AID 463190, 2010. inhibition, % at 20 µM. S. cerevisiae tim10-1 ts strain growth, BacTiter-Glo, 24 h;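 active means inhibition of at least 40%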;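 further: mutant grown at 25 °C; 0% = DMSO wells with yeast and 100% = wells holding no yeast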
TIM10 inh: growth inhibitors of isogenic TIM10 control yeast, primary screen, counter-screen for tim10-1 yeast inhibitor project, luminescence, uHTS; hit rate 1.4% among 330,000; inhibition, % at 10 µM; S. cerevisiae TIM10 strain growth, BacTiter-Glo luminescence, 24 h;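 active means inhibition of 40% or more at the single tested concentration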;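 further: wild-type TIM10 isogenic control strain grown at permissive 25 °C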
NLRP3 yeast inh: NALP3 inflammasome inhibitors in reconstituted yeast, primary screen, luminescence, uHTS | Yeast reconstituted NLRP3/ASC/caspase-1, beta-gal luminescence, 24 h | inhibition, % at 10 µM | hit rate 0.39% among 330,000 | AID 2825, 2010;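 active means inhibition of 50% or more; inactive means inhibition below 50%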;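 further: plate controls were induced DMSO wells for no effect and uninduced yeast grown without galactose for full effect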
tim23-1 inh: growth inhibitors of tim23-1 mutant yeast, primary screen, luminescence, uHTS. S. cerevisiae tim23-1 growth, BacTiter-Glo luminescence, 24 h. inhibition, % at 20 µM. hit rate 1.3% among 330,000. AID 463212, 2010;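 active means growth inhibition of the mutant yeast at or above 50%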;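 further: temperature-sensitive mutant grown at 25 °C; plate controls were DMSO-treated mutant yeast for no effect and medium wells lacking yeast for full effect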
Yeast superoxide: reduction of superoxide in aged yeast, primary screen, HTS; hit rate 0.18% among 330,000; S. cerevisiae aged cells, superoxide DHE fluorescence; hits give low values; superoxide response (% of plate mean), % at 10 µM;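 active means superoxide response under a set limit, about three screen SD below normal, cut at about 65% in these data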;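 further: yeast aged for seven days with compound at 30 °C before DHE staining; 100% = average MFI of all compound-treated wells on the plate with controls excluded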
NALP3 confirm: NALP3 inhibitors retested in yeast, confirmation, luminescence, single concentration | yeast expressing human NALP3 | shares compounds with NLRP3 yeast inh | hit rate 81% among 1,300 | inhibition, % at 10 µM | AID 435006, 2010; in the data active means inhibition above about 48%
Casp1 ASC ctr: CASP1-PYCARD signaling inhibition in yeast, confirmatory test, counterassay for NLRP3 inhibitor program, one-dose | inhibition, % at 10 µM | yeast expressing Caspase-1-ASC, luminescence counter screen | shares compounds with NLRP3 yeast inh | hit rate 66% among 1,000 | AID 488784, 2010
NALP3 yeast rt: NALP3 inhibitors in yeast, repeat test, confirmation, luminescence, single concentration, retest; shares compounds with NLRP3 yeast inh; yeast expressing human NALP3, luminescence read-out; inhibition, % at 10 µM; hit rate 53% among 1,000; AID 488794, 2010
Starred values were filed as active, the others as inactive. Rows were chosen to be rich in hits. Some 3.8% of all compounds tested hit in one or more screens of this group. Unless noted, no stated cut-off is given here; in the data, active means inhibition above about 50%; inactive means the rest.

What do the screens show for `COc1ccc(CN2CCC(N3CC(C)OC(C)C3)CC2)c(OC)c1OC` (stereo unspecified)?
tim10-1 inh: -9.5; TIM10 inh: -7.8; NLRP3 yeast inh: 22.5; tim23-1 inh: -2.2; Yeast superoxide: 96.4

Results for CCCN(CCC)CCCNC(=O)c1nn(-c2cccc(OC)c2)c(=O)c2ccccc12 ?
tim10-1 inh: 9.7; TIM10 inh: -0.6; NLRP3 yeast inh: 7.7; tim23-1 inh: 14.7; Yeast superoxide: 86.5

How did CCN=C1SC(CC(=O)Nc2sc(C)c(C)c2C(=O)OC)C(=O)N1CC (stereo unspecified) do in these assays?
tim10-1 inh: -0.3; TIM10 inh: -7.7; NLRP3 yeast inh: 55.6*; tim23-1 inh: -0.4; Yeast superoxide: 97.3; NALP3 confirm: 64.3*; Casp1 ASC ctr: 63.5*; NALP3 yeast rt: 52.2*

What do the screens show for `Clc1ccccc1N=C1NN=C(c2cccs2)CS1`?
tim10-1 inh: 27.1; TIM10 inh: 18.9; NLRP3 yeast inh: 51.7*; tim23-1 inh: 37.8; Yeast superoxide: 122.1; NALP3 confirm: 70.8*; Casp1 ASC ctr: 59.5*; NALP3 yeast rt: 49.5

Results for Cc1cc(C)cc(NC(=O)N2CCc3ccccc3C2)c1 ?
tim10-1 inh: 26.0; TIM10 inh: 8.9; NLRP3 yeast inh: 53.2*; tim23-1 inh: 33.9; Yeast superoxide: 94.0; NALP3 confirm: 63.8*; Casp1 ASC ctr: 42.0; NALP3 yeast rt: 28.5

Results for O=C(NC1CC1)C1=C[C@H](C2CCCCC2)C[C@H](OCc2ccc(CO)cc2)O1 ?
tim10-1 inh: 2.4; TIM10 inh: 0.5; NLRP3 yeast inh: 57.5*; tim23-1 inh: 9.2; NALP3 confirm: 60.5*; Casp1 ASC ctr: 62.3*; NALP3 yeast rt: 45.9

Results for Cc1cccc(C)c1NC(=O)C(C)N (stereo unspecified) ?
tim10-1 inh: 3.5; TIM10 inh: -3.1; NLRP3 yeast inh: 55.4*; tim23-1 inh: 5.0; Yeast superoxide: 114.3; NALP3 confirm: 58.6*; Casp1 ASC ctr: 40.1; NALP3 yeast rt: 43.1

How did NCC(c1ccccc1)c1c[nH]c2ccccc12 (stereo unspecified) do in these assays?
tim10-1 inh: 26.0; TIM10 inh: 11.1; NLRP3 yeast inh: 12.6; tim23-1 inh: 25.5; Yeast superoxide: 98.0

Results for O=C(Nc1cccc(-c2csc(Nc3cccc(C(F)(F)F)c3)n2)c1)c1ccccc1 ?
tim10-1 inh: 25.8; TIM10 inh: 29.9; NLRP3 yeast inh: 16.8; tim23-1 inh: 26.0; Yeast superoxide: 86.5

Results for O=C(COc1ccc(Br)cc1Cl)NC1CCCCC1 ?
tim10-1 inh: -0.5; TIM10 inh: -39.5; NLRP3 yeast inh: 53.3*; tim23-1 inh: 10.6; Yeast superoxide: 92.4; NALP3 confirm: 3.8

Results for CC(NC(=O)CSc1nnc2n1CCCCC2)c1ccccc1Cl (stereo unspecified) ?
tim10-1 inh: 10.4; TIM10 inh: 2.4; NLRP3 yeast inh: 15.3; tim23-1 inh: 19.0; Yeast superoxide: 95.8

What do the screens show for `CC(C)(C)[C@H]1COC(=O)CCC/C=C/C[C@H](CC(=O)NCCO)C(=O)N1`?
tim10-1 inh: -8.2; TIM10 inh: -5.5; NLRP3 yeast inh: 17.1; tim23-1 inh: -6.0; Yeast superoxide: 99.4

How did Nc1nc2ccccc2cc1S(=O)(=O)c1ccccc1 do in these assays?
tim10-1 inh: -17.8; TIM10 inh: -28.1; NLRP3 yeast inh: 83.3*; tim23-1 inh: 12.2; Yeast superoxide: 89.8; NALP3 confirm: 86.8*

Results for Nc1ccc(Oc2cc(N)cc(Oc3ccccc3)c2)cc1 ?
tim10-1 inh: 28.6; TIM10 inh: 34.9; NLRP3 yeast inh: 50.3*; tim23-1 inh: 48.4; Yeast superoxide: 85.7; NALP3 confirm: 63.5*; Casp1 ASC ctr: 22.8; NALP3 yeast rt: 44.6

How did CCc1cccc(NC(=O)C2CC2c2ccccc2)c1 (stereo unspecified) do in these assays?
tim10-1 inh: 5.4; TIM10 inh: 3.2; NLRP3 yeast inh: 12.6; tim23-1 inh: 13.4; Yeast superoxide: 100.4

What do the screens show for `Cc1ccccc1OCCn1c(=S)[nH]c2ccccc21`?
tim10-1 inh: 22.9; TIM10 inh: 31.9; NLRP3 yeast inh: 53.1*; tim23-1 inh: 40.5; Yeast superoxide: 100.1; NALP3 confirm: 78.9*; Casp1 ASC ctr: 66.7*; NALP3 yeast rt: 41.9

What do the screens show for `Cc1ccc(Nc2c([N+](=O)[O-])ccc3c2=NC2(CCCCC2)N=3)cc1`?
tim10-1 inh: 9.2; TIM10 inh: 29.7; NLRP3 yeast inh: 51.7*; tim23-1 inh: 39.7; Yeast superoxide: 111.9; NALP3 confirm: 56.0*

How did CN1CCN(C(c2ccccc2)c2ccccc2)CC1 do in these assays?
tim10-1 inh: 4.6; TIM10 inh: 11.4; NLRP3 yeast inh: -44.0; tim23-1 inh: -4.4; Yeast superoxide: 96.5

What do the screens show for `C#CCNC(=O)C1=C[C@H](C2CCCCC2)C[C@H](OCc2ccc(CO)cc2)O1`?
tim10-1 inh: 15.5; TIM10 inh: 13.1; NLRP3 yeast inh: 54.3*; tim23-1 inh: 35.0; Yeast superoxide: 90.4; NALP3 confirm: 53.8*; Casp1 ASC ctr: 50.7*; NALP3 yeast rt: 33.2

What do the screens show for `Cc1nc(NC(=O)c2ccccc2)sc1-c1csc(NCc2ccccc2)n1`?
tim10-1 inh: 23.6; TIM10 inh: 18.6; NLRP3 yeast inh: 4.8; tim23-1 inh: 42.9; Yeast superoxide: 93.0

Results for COc1cc2nc(N(CCCN(C)C)C(=O)c3ccc(S(=O)(=O)N4CCc5ccccc54)cc3)sc2cc1OC ?
tim10-1 inh: 15.9; TIM10 inh: 1.0; NLRP3 yeast inh: 6.5; tim23-1 inh: 13.9; Yeast superoxide: 93.4

What do the screens show for `CC(C)(C)C1CCc2onc(C(=O)Nc3cnn(Cc4ccc(F)cc4)c3)c2C1` (stereo unspecified)?
tim10-1 inh: 13.9; TIM10 inh: 3.6; NLRP3 yeast inh: 7.6; tim23-1 inh: 2.0; Yeast superoxide: 115.8

What do the screens show for `O=C(C1CCN(S(=O)(=O)c2cccc3cccnc23)CC1)N1CCn2c1nc1ccccc12`?
tim10-1 inh: 25.1; TIM10 inh: 19.1; NLRP3 yeast inh: 79.5*; tim23-1 inh: 16.7; Yeast superoxide: 89.3; NALP3 confirm: 89.9*; Casp1 ASC ctr: 84.9*; NALP3 yeast rt: 87.4*

How did Cc1cccc(-n2c(O)c(C=Nc3cccc(O)c3)c3ccccc3c2=O)n1 do in these assays?
tim10-1 inh: -4.7; TIM10 inh: 9.6; NLRP3 yeast inh: -12.0; tim23-1 inh: 16.0; Yeast superoxide: 99.3
